Assay results as given in ChEMBL document CHEMBL4888484, “Replenishing the malaria drug discovery pipeline: Screening and hit evaluation of the MMV Hit Generation Library 1 (HGL1) against asexual blood stage Plasmodium falciparum ,using a nano luciferase reporter read-out” (2022).
Out of some 150,000 compounds screened, about 540 (0.36%) showed an effect of 50% or more. Shown is part of a subset that was picked to be rich in strong results.

These molecules were tested on Plasmodium falciparum (assay: Primary screen in NF54 nanoGlo assay, in single point, at 2uM, 72h; a lower Z score goes with more inhibition). Settings: timepoint 72 hour.
Assay type: functional, Erythrocyte

SMILES	% Inhibition [%]	Z score
O=C(NCCc1nc2ccccc2[nH]1)C(F)(F)c1ccc(F)cc1	4	-0.36
Cc1ccc(NS(=O)(=O)c2cc(-c3nc(C)c(C)s3)sc2C)c(C)c1	-5	0.62
Cc1ccc(-c2csc(-c3nc(-c4ccccc4)cs3)n2)c(C)c1	10	-1.13
Cn1nccc1/C=C1\CC2C3CCc4cc(O)ccc4C3CCC2(C)C1O (configuration not stated)	54	-6.08
Oc1ccc2cc(CN3CCC[C@H](CN4CCCC4)C3)ccc2c1	97	-3
CC(C)(C)OC(=O)NC1CCCC1Nc1cnn(-c2ccccn2)c1 (configuration not stated)	-13	1.28
COc1ccc(OC)c2c(/C=C/c3c[nH]c4ccccc34)ccnc12	-8	0.9
CCOC(=O)N1CCC(n2ccnc2-c2nccn2C(C)C)CC1	-11	1.32
CNCCc1c(-c2ccccc2)[nH]n(-c2ccccc2)c1=O	82	-6.33
COc1ccc(-c2nn(-c3ccccc3F)cc2CN2CCOCC2)cc1	-19	3.28
O=C(Nc1cc(C(F)(F)F)ccc1N1CCOCC1)c1nn(-c2ccccc2)c(=O)c2ccccc12	-15	2.63
Cc1nncn1C1CCN(S(=O)(=O)c2ccc(Cl)cc2)CC1	-11	1.89
CCn1nc(-c2ccc(OC)cc2F)cc1C(=O)NCCN1CCCCC1	-17	2.1
Fc1ccc(Cc2nnc3n2CCCC3)cc1	3	-0.52
COc1ccc(CNC(=O)CCc2c(C)nn(-c3ccc4nnc(C)n4n3)c2C)c(OC)c1	5	-0.63
Cc1ccc(N2CCC(NCCCn3cccn3)CC2)cc1Cl	-5	0.81
O=C1N[C@H]2C[C@@H](C(=O)NC[C@H]3O[C@H](CCOc4cc(-c5ccccc5)ccc41)CC[C@@H]3O)N(Cc1ccc(Cl)c(F)c1)C2	37	-4.16
Cc1nn(C2CCCC2)c2nc(-c3cccs3)[nH]c12	-10	1.39
C[C@@H](C(=O)Nc1nccs1)N1CCCC1	-4	0.56
NC(=O)[C@@H]1CCCCN1C(=O)c1ccnc(-n2cccn2)c1	12	-1.33
C=CCN(C)C(=O)NCc1ccc(Br)c(F)c1	2	-0.18
Cn1nc(-c2nc(-c3cccc(F)c3)no2)c2c1CCN(C(=O)c1cccc(F)c1)C2	-7	0.84

SMILES	% Inhibition [%]	Z score
CC1(C)C2CCC(C2)C1CC1OCC(C[N+]2(Cc3ccccc3)CCCCC2)O1 (configuration not stated)	-7	1.37
COc1ccc(Cl)cc1-c1c(N2CCCC2)cn[nH]c1=O	1	-0.09
CN1CCC(N(CCc2ccccc2)C(=O)c2cccc3cnccc23)CC1	-4	0.65
COc1ccc(C(=O)c2cnc3cc(Cl)ccc3c2-c2ccccc2)cc1	-12	1.39
Cc1cc(C)c2nc(C)cc(Nc3ccc(O)cc3)c2c1	85	-12.86
CC(C)c1nc(C(=O)N[C@@H](C)C(N)=O)cs1	-9	1.83
CC(=O)Nc1c(-c2ccc(F)cc2)c(C)nn1-c1ccc(C(=O)Nc2nc(C)cs2)cc1	-1	0.19
Cc1ccc(S(=O)(=O)N2CCC([C@H](NC(=O)c3ccccc3)C(=O)N3CCCC3)CC2)cc1	-14	1.34
CCC[C@H]1CN(C(=O)c2cccc3cn[nH]c23)CCN1CCOC	4	-0.6
Cc1ccc(N2COc3cc4c(cc3C2)OCO4)cc1C	-10	1.51
Cn1n[n+](CCCCC(Cl)(Cl)Cl)c2ccccc21	65	-4.82
O=C(Nc1nc2c(s1)CN(S(=O)(=O)c1c(F)cccc1F)CC2)c1ccco1	-5	0.7
C=CCN1C(=O)OC(C)(CCC=C(C)C)C1(C)O (configuration not stated)	76	-1.64
Cc1cc(NC(=O)COc2ccccc2)nn1-c1ccc(Cl)cc1	-3	0.32
CC(=O)c1cccc(-c2ccc3c(cnn3CC(=O)Nc3ccnn3C)c2)c1	-12	1.94
Cc1ccccc1C(=O)Cc1ncc[nH]1	87	-5.77
CC1(C(=O)Nc2n[nH]c3cc(F)ccc23)CC2CCC1O2 (configuration not stated)	-7	1.08
COc1ccc(C(=O)CN2C=CCC=C2c2nc(-c3ccc(Cl)cc3)cs2)cc1	75	-6.73
CC[C@H](C)N(CC(=O)N(CCOC)Cc1cccn1Cc1ccccc1)C(=O)c1ccco1	-8	1.33
Cc1ccc(C)c(NC(=O)c2c(Oc3ccc(F)cc3)nc(C)c(Cl)c2C)c1	-8	1.01
OCCn1nc(Cc2cccs2)nc1CCN1CCCCCCC1	-16	2.13
CCCC(CCC)C(=O)Nc1ccc(O)cc1C(=O)O	40	-0.25

SMILES	% Inhibition [%]	Z score
CC(=O)Nc1c(-c2ccc(F)cc2)c(C)nn1-c1ccc(C(=O)Nc2cccc(F)c2)cc1	-5	0.93
Cc1cccc2c(-c3cc(N)nc(N)n3)c[nH]c12	85	-9.19
CC(CC1OCC(C[N+]2(Cc3ccccc3)CCCCC2)O1)CC(C)(C)C (configuration not stated)	60	-5.21
COc1ccc(NC(=O)C2(N(Cc3ccccc3)C(=O)Cn3nnc4ccccc43)CCCCC2)cc1	44	-1.28
CC(C)N(CC1CCC1)C(=O)NC1CCC(Oc2cnccn2)CC1 (configuration not stated)	29	-3.26
O[C@@H](CNc1ncnc2sccc12)c1ccc(Cl)c(F)c1	28	-3.21
Cc1ccc(-c2cc(C(=O)Nc3ncccc3Cl)c3ccccc3n2)s1	3	-0.34
COc1ccc(Cl)cc1[C@H](C)NCc1nncn1C1CC1	-13	2.01
COc1ccc(CN2C[C@H]3CC[C@@H](C2)N(C(=O)c2nc(C)c[nH]2)C3)cc1	-2	0.32
CC(C)(C)c1ncc(-c2cc(F)cc3cccnc23)[nH]1	-16	1.82
Cc1ccc(-c2n[nH]c3c2cnc2ccc(C)cc23)cc1	-5	0.82
CCC1=Nc2ccccc2N=C(NC(=O)CN2CCN(C)CC2)[C@H]1c1ccccc1	-6	0.93
Nc1nn2cc(-c3cc4ccccc4o3)nc2c2ccccc12	-6	1.22
Fc1cc(Br)cnc1CN1CCC[C@H]1c1ncn[nH]1	19	-2.4
COCC(=O)N1CCc2cc3ccc2[C@@H]1c1cccc(c1)OCCCNC(=O)c1cc(ccc1O)O3	-2	0.47
COc1ccc(Nc2nc(COC(=O)Cn3cnc4c3c(=O)n(C)c(=O)n4C)cs2)cc1	-6	0.88
Oc1c2c(nc3ccccc13)CCCCC2	25	-3.15
C[C@H](Nc1nc2nonc2n2nnnc12)c1ccccc1	27	-3.54
OC1=Nc2c(ncn2-c2cc(F)cc(F)c2)[C@@H](c2cccnc2)C1	34	-3.88
Cc1ccc(CNC(=O)[C@]2(C)Cn3nc(C)cc3C(=O)N2c2ccc3c(c2)OCCO3)cc1	-1	0.18
CNC(=O)Nc1cccc(NC(=O)c2cncc(-c3cnn(C)c3)c2)c1	24	-3.15
COc1cccc(OC2CN(C[C@H]3COc4ccccc4O3)C2)c1	3	-0.59

SMILES	% Inhibition [%]	Z score
CNc1cc(C)nc(N2C[C@H](C)[C@@](O)(C3CC3)C2)n1	7	-1.4
CC(C)CC(=O)N(Cc1nccn1Cc1ccc(Cl)cc1Cl)CC1CC1	-8	0.76
CCCN1C(=O)c2ccccc2N2C(=O)CC[C@@]12C(=O)Nc1cccc(NC(C)=O)c1	8	-1.31
CCc1ccc(-c2cc3n(n2)C[C@@](C)(C(=O)NC2CCCCC2)N(c2cccc(C)c2C)C3=O)cc1	-2	0.32
CC(C)n1cc(C(=O)N(CCOc2ccc(Cl)cc2)Cc2ccco2)cn1	-9	1.28
Oc1ccccc1CCN[C@H]1CCc2ccc(F)cc21	98	-18.88
FC(F)(F)c1cccc(Nc2c3ccccc3nc3ccccc23)c1	10	-0.85
CN(C)c1ccc(C(=O)Nc2ccccc2-c2cn3c(n2)CCCC3)nn1	-10	1.93
O=C(NCCc1ccccc1)NC1CCCC1	-11	2.11
Cc1cnccc1NCCNCc1cccc(O)c1Cl	88	-13.09
CCOc1cccc2[nH]cc(CC(=O)N[C@H](c3nccn3C)C3CC3)c12	7	-0.9
Cc1cc(OC[C@@H](O)CNC(C)C)cc(C)c1Cl	-7	1.4
CC(C)(C(=O)N[C@H]1CCN(Cc2cccnc2)C[C@@H]1O)N1CCOCC1	-3	0.41
CN(C)Cc1cc(CN(C)C)c(O)c(CCc2ccccc2)n1	7	-1.36
COCC1(CNC(=O)CNC(C)=O)CCCC1	-5	0.85
COc1ccc(-c2nn3c(N4CCCCCC4)cc(C)nc3c2C)cc1OC	-8	1.59
COc1ccc(-c2nc(C)cc(C)c2CNC(=O)c2ccco2)cc1	-2	0.33
COc1ccc2cc1Oc1cccc(c1)CO[C@H]1CCN(C(=O)CN3CCC(O)CC3)C[C@H]1NC(=O)CC2	-23	2.88
CCc1nn(C)cc1NC(=O)N1CCN(C(=O)c2ccc(F)cc2)CC1	5	-0.74
CCOC(=O)Nc1cc(C2CC2)nn1-c1nc2c(c(=O)[nH]1)CCCC2	4	-0.55
